Results filed as inconclusive are left out. Activity calls are given as the source filed them. How the source made its calls, unless noted: active means hit-call score of the fitted dose curve at least 0.9, where 1 is the maximum; inactive means score below 0.9.
Key:
[1] = target: Hepatocyte nuclear factor 4-alpha (Homo sapiens) (UniProt P41235); assay: ATG_HNF4a_TRANS: Attagene TRANS-FACTORIAL HepG2 Assay for human Hepatocyte Nuclear Factor 4 alpha (HNF4a) (AID 2282982; active means hit-call score of the fitted dose curve at least 0.9, where 1 is the maximum); details: HepG2 HNF4a transactivation reporter, mRNA readout
Outline: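 Readout is fluorescent reporter-transcript fragments resolved by capillary electrophoresis after RT-PCR from HepG2 cells dosed for 24 h. Cells carried transfected GAL4-UAS reporter constructs measuring exogenous NR-GAL4 chimera activity; DMSO served as baseline.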

[2] = ATG_M_06_TRANS: Attagene TRANS-FACTORIAL HepG2 Assay for M06 Transcription Factor (Internal Marker) (AID 2282983; active means hit-call score of the fitted dose curve at least 0.9, where 1 is the maximum;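 further: reporter transcript level by RT-PCR then capillary electrophoresis fluorescence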); details: HepG2 Attagene TRANS M06 internal marker reporter
Outline: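 Cells: HepG2, transient multi-reporter transfection. Exposure: 24 h. Detection: RT-PCR, 6-FAM labelling, HpaI digestion (2 h, 37 °C), capillary electrophoresis. Baseline: DMSO.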

[3] = target: Nuclear receptor subfamily 4 group A member 2 (Homo sapiens) (UniProt P43354); assay: ATG_NURR1_TRANS: Attagene TRANS-FACTORIAL HepG2 Assay for human Nuclear Receptor Related Protein 1 (NURR1) (AID 2282985; active means hit-call score of the fitted dose curve at least 0.9, where 1 is the maximum); details: HepG2 Attagene TRANS reporter, mRNA readout
Outline: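 Transient transfection of HepG2, human liver cells, with multiple GAL4-UAS reporter transcription units. Cells dosed 24 h, RNA isolated, reverse-transcribed, PCR-amplified, FAM-labelled, HpaI-digested, sized by capillary electrophoresis. DMSO served as negative control.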

[4] = target: Transcriptional activator Myb (Homo sapiens) (UniProt P10242); assay: ATG_Myb_CIS: Attagene CIS-FACTORIAL HepG2 Assay for human Myeloblastosis (Myb) Proto-Oncogene Transcription Factor (AID 2282986); details: HepG2 Attagene CIS-FACTORIAL Myb reporter transcription; actives raise or lower the signal
Outline: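 HepG2 cells were transiently transfected with cis-regulated multiple reporter transcription units reflecting endogenous Myb activity, then exposed to compound for 24 hours. Reporter mRNA was measured by RT-PCR with capillary electrophoresis; bidirectional fitting versus DMSO baseline.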

[5] = target: Nuclear respiratory factor 1 (Homo sapiens) (UniProt Q16656); assay: ATG_NRF1_CIS: Attagene CIS-FACTORIAL HepG2 Assay for human Nuclear Respiratory Factor 1 (NRF1) Orphan Gene (AID 2282987); details: HepG2 NRF1 cis-element reporter, Attagene multiplex; actives raise or lower the signal
Outline: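 HepG2 cells transiently transfected with multiple reporter transcription units under cis-regulatory promoter control, so endogenous transcription-factor activity is read. After 24 h compound exposure, reporter mRNA quantified by RT-PCR, fluorescent labelling, HpaI digestion and capillary electrophoresis; bidirectional fitting versus DMSO.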

[6] = ATG_NFI_CIS: Attagene CIS-FACTORIAL HepG2 Assay for human Nuclear Factor I (NFI) (AID 2282989); details: HepG2 cis-regulatory reporter, NFI response element transcription; actives raise or lower the signal
Outline: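 HepG2 cells transiently transfected with cis-element-driven multiplexed reporter transcription units, dosed for 24 h. Reporter mRNA quantified by RT-PCR, fluorescent labelling, HpaI digestion and capillary electrophoresis; bidirectional fit versus DMSO baseline.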

[7] = target: Myc proto-oncogene protein (Homo sapiens) (UniProt P01106); assay: ATG_Myc_CIS: Attagene CIS-FACTORIAL HepG2 Assay for human Myelocytomatosis (Myc) Proto-Oncogene Transcription Factor (AID 2282990); details: HepG2, Attagene cis-reporter transcription factor activity; actives raise or lower the signal
Outline: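 After 24 h chemical treatment of HepG2 cells carrying multiplexed cis-regulated reporter constructs, reporter transcripts quantified by RT-PCR and capillary electrophoresis of fluorescent fragments. Gain or loss fitted against DMSO baseline.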

[8] = ATG_NF_kB_CIS: Attagene CIS-FACTORIAL HepG2 Assay for human Nuclear Factor Kappa B (NF-kB) (AID 2282991); details: HepG2 Attagene cis-factorial NF-kB reporter mRNA; actives raise or lower the signal
Outline: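 HepG2 cells transiently transfected with multiplexed cis-element reporter units measuring endogenous transcription factor activity; reporter mRNA read 24 h after dosing by RT-PCR, fluorescent labelling, HpaI digestion and capillary electrophoresis. Bidirectional fit against DMSO baseline.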

[9] = ATG_NRF2_ARE_CIS: Attagene CIS-FACTORIAL HepG2 Assay for human Nuclear Factor Erythroid 2 Related Factor 2 (NFR2) response to Antioxidant Response Elements (ARE) (AID 2282992); details: HepG2 Attagene ARE/NRF2 reporter, transcription factor activity; actives raise or lower the signal;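 on AC50: reporter mRNA level measured by RT-PCR and capillary electrophoresis fluorescence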
Outline: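 Transient MRTU transfection of HepG2; 24 h compound exposure; TriZol RNA, RT with oligo(dT), PCR, 6-FAM primer extension, HpaI cut, CE. Bidirectional fit vs DMSO.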

[10] = ATG_Oct_MLP_CIS: Attagene CIS-FACTORIAL HepG2 Assay for human Octamer-Binding Transcription Factor (Oct) (AID 2282993); details: HepG2 Attagene cis-factorial Oct reporter, mRNA; actives raise or lower the signal
Outline: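 HepG2 cells transiently transfected with cis-promoter-driven multiplexed reporter transcription units, dosed for 24 h. Reporter mRNA quantified by RT-PCR, fluorescent labelling, HpaI digestion and capillary electrophoresis; bidirectional fits versus DMSO baseline.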

[11] = target: Cellular tumor antigen p53 (Homo sapiens) (UniProt P04637); assay: ATG_p53_CIS: Attagene CIS-FACTORIAL HepG2 Assay for human p53 Transcription Factor (AID 2282994); details: HepG2 p53 cis-element reporter, Attagene mRNA; actives raise or lower the signal
Outline: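 HepG2, transient MRTU transfection (cis promoter elements, endogenous TFs); 24 h dosing; RNA isolation, RT-PCR, 6-FAM primer extension, HpaI digest, CE fluorescence; bidirectional fit vs DMSO.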

[12] = BSK_3C_TissueFactor: BioMAP Diversity Plus: 3C Assay for Tissue Factor Biomarker Activity (AID 2282997); details: BioMAP 3C HUVEC, tissue factor biomarker readout; actives raise or lower the signal
Outline: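 Dosing of human umbilical vein endothelial cells preceded a 24 h incubation. Tissue Factor was then read by ELISA, with increases and decreases both scored relative to DMSO controls.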

[13] = BSK_3C_uPAR: BioMAP Diversity Plus: 3C Assay for Urokinase-type plasminogen activator receptor (uPAR) Biomarker Activity (AID 2282998); details: BioMAP 3C HUVEC, uPAR biomarker ELISA; actives raise or lower the signal
Outline: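 Human umbilical vein endothelial primary cells were exposed to test chemical for 24 h. Cell-surface uPAR was then quantified by ELISA, and responses were fitted bidirectionally against DMSO as negative control and baseline.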

[14] = BSK_3C_VCAM1: BioMAP Diversity Plus: 3C Assay for Vascular cell adhesion molecule 1 (VCAM1) Biomarker Activity (AID 2282999); details: BioMAP 3C HUVEC, VCAM1 ELISA, cytokine-stimulated; actives raise or lower the signal
Outline: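 Endothelial cells from human umbilical vein are treated with test chemical. At 24 h, VCAM-1 is measured by ELISA, and responses in either direction are fitted relative to DMSO.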

[15] = BSK_4H_Eotaxin3: BioMAP Diversity Plus: 4H Assay for Eotaxin 3 Biomarker Activity (AID 2283000); details: primary human endothelial cells (HUVEC); actives raise or lower the signal;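 further: CCL26 protein level quantified by ELISA in parallel with SRB cytotoxicity check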
Outline: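 Human umbilical vein endothelial cells (BSK_4H system) dosed with test chemical; Eotaxin-3 (CCL26) measured by ELISA 24 h after dosing. Bidirectional curve fitting relative to DMSO negative control as baseline.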

[16] = target: human Peroxisome Proliferator-activated Receptor delta (PPARd), PPARD (gene 5467) (UniProt Q03181); assay: ATG_PPARd_TRANS: Attagene TRANS-FACTORIAL HepG2 Assay for human Peroxisome Proliferator-activated Receptor delta (PPARd) (AID 2283002; active means hit-call score of the fitted dose curve at least 0.9, where 1 is the maximum)
Outline: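 Read-out is induced reporter mRNA, quantified by RT-PCR with fluorescent labelling and capillary electrophoresis after 24 h dosing. Cells are HepG2 transiently carrying multiple GAL4-UAS reporter units driven by exogenous NR-GAL4 chimeras; DMSO serves as baseline.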

[17] = read-out: Intercellular Adhesion Molecule 1 (ICAM1), ICAM1 (gene 3383); assay: BSK_3C_ICAM1: BioMAP Diversity Plus: 3C Assay for Intercellular Adhesion Molecule 1 (ICAM1) Biomarker Activity (AID 2283003); details: primary human endothelial cells (HUVEC); actives raise or lower the signal
Outline: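 ICAM-1 levels measured by ELISA after HUVEC cultures in the 3C system had been dosed for 24 h. Gain or loss of signal relative to DMSO was fitted in both directions.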

[18] = target: human Peroxisome Proliferator-activated Receptor alpha (PPARa), PPARA (gene 5465) (UniProt Q07869); assay: ATG_PPARa_TRANS: Attagene TRANS-FACTORIAL HepG2 Assay for human Peroxisome Proliferator-activated Receptor alpha (PPARa) (AID 2283001; active means hit-call score of the fitted dose curve at least 0.9, where 1 is the maximum)
Outline: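 Read-out is fluorescence of reporter cDNA fragments resolved by capillary electrophoresis after RT-PCR. Human HepG2 liver cells carried transfected PPARa-Gal4 chimera and GAL4-UAS reporter units, treated 24 h; activity scored as increase over DMSO.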

[19] = ATG_M_32_TRANS: Attagene TRANS-FACTORIAL HepG2 Assay for M32 Transcription Factor (Internal Marker) (AID 2282984; active means hit-call score of the fitted dose curve at least 0.9, where 1 is the maximum;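 further: transcript level of a background control reporter unit measured by RT-PCR and capillary electrophoresis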); details: HepG2 Attagene TRANS M32 internal marker reporter
Outline: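 Measures reporter mRNA induction in human HepG2 liver cells after 24 h chemical treatment. Transcripts from transiently transfected GAL4-UAS reporter units are amplified, fluorescently labelled and sized by capillary electrophoresis; gain of signal relative to DMSO.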

Measured: AC50

Myc proto-oncogene protein (Homo sapiens), sequence (P01106 whole entry, looked up, the tested form may be a part): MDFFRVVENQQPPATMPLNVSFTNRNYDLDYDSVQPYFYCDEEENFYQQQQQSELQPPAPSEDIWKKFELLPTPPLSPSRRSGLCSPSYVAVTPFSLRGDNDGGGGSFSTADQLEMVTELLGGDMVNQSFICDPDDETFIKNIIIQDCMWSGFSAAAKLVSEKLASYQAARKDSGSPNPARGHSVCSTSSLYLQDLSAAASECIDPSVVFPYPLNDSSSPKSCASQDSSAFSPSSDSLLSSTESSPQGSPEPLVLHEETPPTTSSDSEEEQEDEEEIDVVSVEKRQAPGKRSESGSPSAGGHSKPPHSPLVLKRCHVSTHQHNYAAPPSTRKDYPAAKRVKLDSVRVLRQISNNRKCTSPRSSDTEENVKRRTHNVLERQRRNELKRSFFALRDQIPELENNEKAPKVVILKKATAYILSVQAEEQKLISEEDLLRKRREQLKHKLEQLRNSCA
human Peroxisome Proliferator-activated Receptor alpha (PPARa), PPARA (gene 5465), sequence (Q07869 whole entry, looked up, the tested form may be a part): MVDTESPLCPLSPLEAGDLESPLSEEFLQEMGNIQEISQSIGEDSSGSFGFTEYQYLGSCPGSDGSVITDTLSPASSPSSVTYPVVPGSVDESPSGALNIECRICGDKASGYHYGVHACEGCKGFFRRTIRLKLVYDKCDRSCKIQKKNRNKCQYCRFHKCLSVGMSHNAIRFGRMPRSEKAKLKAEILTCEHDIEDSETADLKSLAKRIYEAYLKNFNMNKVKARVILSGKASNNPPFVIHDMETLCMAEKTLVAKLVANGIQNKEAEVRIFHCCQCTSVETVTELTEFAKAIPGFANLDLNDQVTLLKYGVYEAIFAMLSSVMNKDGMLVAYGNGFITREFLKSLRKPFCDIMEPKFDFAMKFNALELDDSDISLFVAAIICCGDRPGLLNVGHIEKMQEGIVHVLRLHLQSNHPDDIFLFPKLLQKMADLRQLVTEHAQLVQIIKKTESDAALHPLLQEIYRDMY
Transcriptional activator Myb (Homo sapiens), sequence (P10242 whole entry, looked up): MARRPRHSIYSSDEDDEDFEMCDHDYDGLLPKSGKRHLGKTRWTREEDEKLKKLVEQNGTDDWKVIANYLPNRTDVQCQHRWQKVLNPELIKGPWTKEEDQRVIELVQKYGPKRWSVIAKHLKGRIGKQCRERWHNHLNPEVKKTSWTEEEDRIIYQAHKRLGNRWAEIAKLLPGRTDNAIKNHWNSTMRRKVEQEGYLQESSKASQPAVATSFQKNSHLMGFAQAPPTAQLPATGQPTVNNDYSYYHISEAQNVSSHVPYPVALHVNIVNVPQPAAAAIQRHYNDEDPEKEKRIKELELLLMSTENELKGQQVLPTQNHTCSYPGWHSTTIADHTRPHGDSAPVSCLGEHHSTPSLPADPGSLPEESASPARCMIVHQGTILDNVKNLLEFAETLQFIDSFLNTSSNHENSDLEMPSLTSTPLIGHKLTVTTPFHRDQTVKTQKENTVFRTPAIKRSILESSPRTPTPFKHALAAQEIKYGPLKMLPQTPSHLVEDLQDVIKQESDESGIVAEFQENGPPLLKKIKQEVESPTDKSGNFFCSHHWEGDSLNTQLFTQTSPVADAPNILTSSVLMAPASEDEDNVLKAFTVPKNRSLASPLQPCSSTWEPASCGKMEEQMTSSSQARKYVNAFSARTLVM
Nuclear receptor subfamily 4 group A member 2 (Homo sapiens), sequence (P43354 whole entry, looked up, the tested form may be a part): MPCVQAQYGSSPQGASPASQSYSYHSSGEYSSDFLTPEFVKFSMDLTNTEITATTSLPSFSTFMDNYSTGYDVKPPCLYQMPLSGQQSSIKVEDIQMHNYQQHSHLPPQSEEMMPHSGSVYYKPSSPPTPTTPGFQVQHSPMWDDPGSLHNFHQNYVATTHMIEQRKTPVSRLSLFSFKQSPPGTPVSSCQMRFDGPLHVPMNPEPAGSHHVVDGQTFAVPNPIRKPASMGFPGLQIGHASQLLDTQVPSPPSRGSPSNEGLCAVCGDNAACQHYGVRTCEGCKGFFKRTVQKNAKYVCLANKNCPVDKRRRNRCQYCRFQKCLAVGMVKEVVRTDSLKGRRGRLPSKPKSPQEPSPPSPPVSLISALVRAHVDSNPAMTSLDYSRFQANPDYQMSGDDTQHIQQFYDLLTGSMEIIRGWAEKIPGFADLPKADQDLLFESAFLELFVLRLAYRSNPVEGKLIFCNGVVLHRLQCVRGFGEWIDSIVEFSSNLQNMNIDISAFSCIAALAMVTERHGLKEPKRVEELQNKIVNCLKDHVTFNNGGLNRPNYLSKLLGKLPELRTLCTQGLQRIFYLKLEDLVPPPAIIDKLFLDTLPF
human Peroxisome Proliferator-activated Receptor delta (PPARd), PPARD (gene 5467), sequence (Q03181 whole entry, looked up, the tested form may be a part): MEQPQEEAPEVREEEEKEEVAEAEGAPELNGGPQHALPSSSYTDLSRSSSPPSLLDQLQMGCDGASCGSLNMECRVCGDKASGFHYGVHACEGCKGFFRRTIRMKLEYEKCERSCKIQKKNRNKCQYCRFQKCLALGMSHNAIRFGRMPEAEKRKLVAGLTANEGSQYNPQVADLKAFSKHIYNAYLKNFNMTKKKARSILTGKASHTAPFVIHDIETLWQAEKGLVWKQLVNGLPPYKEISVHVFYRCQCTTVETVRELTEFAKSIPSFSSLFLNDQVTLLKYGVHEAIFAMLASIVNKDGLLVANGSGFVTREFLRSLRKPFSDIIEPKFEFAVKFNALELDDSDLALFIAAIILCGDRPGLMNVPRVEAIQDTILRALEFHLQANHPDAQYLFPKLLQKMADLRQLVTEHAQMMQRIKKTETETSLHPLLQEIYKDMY
Hepatocyte nuclear factor 4-alpha (Homo sapiens), sequence (P41235 whole entry, looked up, the tested form may be a part): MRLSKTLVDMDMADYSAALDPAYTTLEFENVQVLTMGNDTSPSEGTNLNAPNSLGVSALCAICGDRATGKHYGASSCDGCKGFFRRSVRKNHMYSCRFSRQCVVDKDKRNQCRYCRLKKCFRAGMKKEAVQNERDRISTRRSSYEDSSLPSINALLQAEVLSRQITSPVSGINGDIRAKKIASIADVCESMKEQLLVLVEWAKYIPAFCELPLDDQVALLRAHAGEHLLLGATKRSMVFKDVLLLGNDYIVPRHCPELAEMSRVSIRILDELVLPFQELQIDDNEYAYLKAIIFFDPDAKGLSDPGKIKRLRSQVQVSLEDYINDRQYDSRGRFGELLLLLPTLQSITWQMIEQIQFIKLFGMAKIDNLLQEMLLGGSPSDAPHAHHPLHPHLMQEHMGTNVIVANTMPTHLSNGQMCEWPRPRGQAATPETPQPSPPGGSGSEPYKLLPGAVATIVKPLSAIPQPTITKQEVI
Cellular tumor antigen p53 (Homo sapiens), sequence (P04637 whole entry, looked up): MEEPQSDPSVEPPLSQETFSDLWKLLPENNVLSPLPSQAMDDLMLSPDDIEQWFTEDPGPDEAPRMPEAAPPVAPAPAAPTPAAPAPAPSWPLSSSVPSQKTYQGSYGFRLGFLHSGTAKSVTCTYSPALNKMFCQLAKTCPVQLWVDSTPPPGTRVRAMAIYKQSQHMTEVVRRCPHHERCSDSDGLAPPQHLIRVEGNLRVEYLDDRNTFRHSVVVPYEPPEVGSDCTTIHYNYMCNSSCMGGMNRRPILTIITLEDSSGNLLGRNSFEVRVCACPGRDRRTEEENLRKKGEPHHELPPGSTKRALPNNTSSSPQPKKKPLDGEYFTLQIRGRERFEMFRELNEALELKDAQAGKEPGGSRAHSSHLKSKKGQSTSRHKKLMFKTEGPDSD
Nuclear respiratory factor 1 (Homo sapiens), sequence (Q16656 whole entry, looked up): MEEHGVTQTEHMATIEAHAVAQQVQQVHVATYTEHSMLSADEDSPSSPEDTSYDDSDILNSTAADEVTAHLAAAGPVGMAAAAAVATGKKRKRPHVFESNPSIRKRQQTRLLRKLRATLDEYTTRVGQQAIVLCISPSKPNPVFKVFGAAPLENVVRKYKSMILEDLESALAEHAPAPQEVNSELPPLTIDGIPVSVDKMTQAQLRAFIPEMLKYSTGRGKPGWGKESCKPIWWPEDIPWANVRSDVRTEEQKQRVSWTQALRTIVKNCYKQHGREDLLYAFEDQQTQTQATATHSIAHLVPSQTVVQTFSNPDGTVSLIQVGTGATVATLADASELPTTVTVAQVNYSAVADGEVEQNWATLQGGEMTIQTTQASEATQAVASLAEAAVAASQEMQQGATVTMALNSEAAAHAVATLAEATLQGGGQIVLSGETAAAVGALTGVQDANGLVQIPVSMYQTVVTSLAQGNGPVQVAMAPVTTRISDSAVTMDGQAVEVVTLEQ

CCCSC(=O)N(CCC)CCC
inactive: [1] | [2] | [3] | [4] | [5] | [6] | [7] | [8] | [9] | [10] | [11] | [12] | [13] | [14] | [15] | [16] | [17]

O=C(O)C1C2CCC(O2)C1C(=O)O (centres undefined)
active: [9] 34.7 µM | [10] 75.4 µM | [11] 100 µM | [14] 21 µM
inactive: [1] | [2] | [3] | [4] | [5] | [6] | [7] | [12] | [13] | [15] | [18] | [16] | [17]

C=CCc1ccc2c(c1)OCO2
inactive: [1] | [2] | [19] | [3] | [4] | [5] | [6] | [7] | [8] | [9] | [11] | [12] | [13] | [14] | [15] | [18] | [17]

Clc1ccccc1Cl
inactive: [1] | [2] | [4] | [5] | [6] | [7] | [9] | [10] | [12] | [13] | [14] | [15] | [18] | [17]

OCCCBr
inactive: [1] | [2] | [3] | [4] | [5] | [6] | [7] | [8] | [9] | [11] | [12] | [13] | [14] | [15] | [16] | [17]

Nc1ccc([N+](=O)[O-])cc1
inactive: [1] | [2] | [19] | [3] | [4] | [5] | [6] | [7] | [8] | [9] | [10] | [11] | [12] | [13] | [14] | [15] | [18] | [17]

From PubChem BioAssay (EPA / NIEHS)
